In PubChem BioAssay AID624297 (National Center for Advancing Translational Sciences (NCATS), 2012):
Screen size: about 340,000 compounds; about 6,200 (1.8%) were called active. A call without a number means that no potency is given here. Roughly 10% stayed inconclusive and do not appear here. Many of the other results were omitted from the sample, so actives are more common in it than they were. Unmarked numbers belong to inactive results. Calls follow the shape of the dose curve; as a rule, active = well fitted activation curve with a large enough effect; inconclusive = small, poorly fitted or top-dose-only effect; inactive = no such curve, though single readings can be large or run the other way.
Potency is read from the fitted curve at half-maximal effect.

Experiment: A quantitative high throughput screen for small molecules that induce DNA re-replication in SW480 colon adenocarcinoma cells. Also: nearly all actives have a fitted effect of over 55% in size.
Details: Hoechst DNA content imaging, 48 h; series mostly up to 46.1 µM
In short: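 Treated cells incubate 48 hr (37 C, 5% CO2), are stained 40 min with Hoechst, and nuclear fluorescence is enumerated; a rise in nuclei with high DNA signal marks re-replication.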
For `Cc1ccc(CNC(=O)CCNC(=O)Cn2ccc3ccccc3c2=O)cc1`, the Potency was “inactive”. For `CCOc1ccc(NC(=O)CN(C)C(=O)c2cccc(S(=O)(=O)N3CCCC3)c2)cc1OCC`, the Potency was 6.51 µM (active). In the case of `CC(C)(C)c1ccc(C(=O)NCC(=O)OCN2C(=O)c3ccccc3C2=O)cc1`, the Potency is reported as “inactive”. In the case of `CC(=O)c1c(OCC(=O)N(C)C2CCCCC2)ccc2c(C)cc(=O)oc12`, the Potency is reported as “inactive”. For `CCOC(=O)c1ccc(NC(=O)c2cccnc2)cc1`, the Potency was “inactive”. With `Cc1cccc(C(=O)N[C@H](C(=O)NCc2cccs2)C(C)C)c1` the Potency was “inactive”. For `CN(c1ccccc1)S(=O)(=O)c1ccc(C(=O)N2CCN(c3ccccc3Cl)CC2)cc1`, the Potency was “inactive”. In the case of `CCNc1nc(NCC)nc(N/N=C/c2ccc(O)c(OC)c2)n1`, the Potency is reported as “inactive”. For `O=C1/C(=C\c2cccnc2)CN(Cc2ccccc2)C/C1=C\c1cccnc1`, the Potency was 0.13 µM (active). With `CCN(CC)S(=O)(=O)c1cc(C(=O)Nc2cc(S(=O)(=O)N3CCOCC3)ccc2N2CCCC2)ccc1F` the Potency was “inactive”. For `COc1ccc2c(CC(=O)NNC(=O)c3ccccc3F)coc2c1`, the Potency was “inactive”. In the case of `CCNC(=O)c1ccc(OCC(=O)Nc2ccc(F)cc2)c(OC)c1`, the Potency is reported as “inactive”. In the case of `Cc1cccc(Nc2nc(-c3ccccc3)cs2)n1`, the Potency is reported as “inactive”. With `O=C(Cc1ccc(Cl)c(Cl)c1)Nc1ccc(SC(F)F)cc1` the Potency was “inactive”. With `CC(=O)c1cccc(-c2ccc(CN3C(CC(C)C)C(=O)N(Cc4cn(CC5CCCCC5)nn4)CCS3(=O)=O)cc2)c1` (stereo not given) the Potency was “inactive”. In the case of `CC1C(=O)N(Cc2ccccc2)c2ccccc2N1C(=O)c1ccccc1` (stereo not given), the Potency is reported as “inactive”. For `O=C(COC(=O)C1CCCO1)Nc1nc(-c2ccc(F)cc2)cs1` (stereo not given), the Potency was “inactive”. In the case of `COC1C(CO)OC(n2cnc3c(=S)nc(N)[nH]c32)C1O` (stereo not given), the Potency is reported as “inactive”. In the case of `CC(OC(=O)c1ccc([N+](=O)[O-])cc1)C(=O)NCC1CCCCC1` (stereo not given), the Potency is reported as “inactive”. In the case of `CCC1(C)COC(c2ccc(OC)c(OC)c2)OC1` (stereo not given), the Potency is reported as “inactive”. In the case of `Cc1cc(C)nc(NC(=O)Nc2ccccc2C(F)(F)F)n1`, the Potency is reported as 16.4 µM (active). For `O=C(Nc1ccc2ccccc2c1[N+](=O)[O-])c1ccccc1`, the Potency was “inactive”. With `O=C(NCCC1CCCCN1S(=O)(=O)c1ccc(F)cc1)C(=O)NC1CC1` (stereo not given) the Potency was “inactive”. In the case of `CCN(C[C@H]1N[C@@](CC)(C(=O)OC)[C@H]2C(=O)N(C)C(=O)[C@@H]12)C(=O)Nc1ccc(F)cc1`, the Potency is reported as “inactive”. In the case of `COc1ccc(C2NC(=O)N(C)C(C)=C2[N+](=O)[O-])cc1` (stereo not given), the Potency is reported as “inactive”. With `NS(=O)(=O)c1ccc(CCNc2nc(C(F)(F)F)nc3ccccc23)cc1` the Potency was “inactive”. With `CC(C)c1nc2ccc(C(=O)O)cc2[nH]1` the Potency was “inactive”. For `Cc1cccc(C)c1NC(=O)CN(C)C(=O)CCC(=O)c1ccccc1`, the Potency was “inactive”. In the case of `CN(C)C(=O)CCc1ccc2c3c([nH]c2c1)[C@]1(C)[C@@H](C(=O)N2CCCCC2)C[C@H](CC(=O)NCCC2=CCCCC2)C(=O)N1CC3`, the Potency is reported as “inactive”. With `COc1ccccc1NS(=O)(=O)c1ccc(C)c(C(=O)NNC(=O)c2csc(N3CCOCC3)n2)c1` the Potency was “inactive”. In the case of `CCCSc1nc2sc3c(c2c(=O)n1-c1ccc(OC)cc1)CCN(C)C3`, the Potency is reported as 1.84 µM (active). For `COc1ccc(C(=O)Nc2cc(S(=O)(=O)N3CCCC3)ccc2Cl)cc1`, the Potency was “inactive”. For `O=[N+]([O-])c1ccc(Sc2n[nH]c(-c3ccco3)n2)nc1`, the Potency was “inactive”. With `CCOC(=O)C1CCCN(C(=O)C2CCN(S(=O)(=O)c3ccc(Cl)c(C(F)(F)F)c3)CC2)C1` (stereo not given) the Potency was “inactive”. With `CNC(=S)NNC(=O)c1cccn(Cc2ccccc2)c1=O` the Potency was “inactive”. With `COc1cc(OC)cc(C(=O)N[C@H](C(=O)Nc2nc3ccccc3[nH]2)C(C)C)c1` the Potency was 0.164 µM (active). For `O=C(O)c1ccc(Cn2cnc3c(=S)nc[nH]c32)cc1`, the Potency was “inactive”. Molecule `O=C(Cc1ccc(NC(=O)C2CCCN(C(=O)C3CCCCC3)C2)cc1)Nc1cccc(C(=O)N2CCCCC2)c1` (stereo not given) has a re-replication activation of 5.52% [at 9.22 µM]. For `CCC(=O)NC(=S)Nc1ccc(NC(=O)c2ccco2)c(Cl)c1`, the Potency was “inactive”. In the case of `O=C(NCCN1CCOCC1)c1ccc(/C=C2\Sc3ccccc3N(Cc3ccc(F)cc3)C2=O)cc1`, the Potency is reported as “inactive”. In the case of `COc1ccc(C(=O)OCc2cc(=O)n3ccsc3n2)cc1F`, the Potency is reported as “inactive”. With `COc1ccccc1C(=O)CSc1cccc[n+]1[O-]` the Potency was “inactive”. With `O=C(Nc1ccc(C2CC2(Cl)Cl)cc1)c1cccc([N+](=O)[O-])c1` (stereo not given) the Potency was “inactive”. With `Cc1cc(C)nc(N/N=C/c2ccc([N+](=O)[O-])o2)n1` the Potency was “inactive”. In the case of `CCOc1ccc(S(=O)(=O)Nc2ccc(OC)nc2)cc1`, the Potency is reported as “inactive”. With `CCOc1ccc(-n2c(SCC(=O)Nc3cc(C(=O)O)ccc3Cl)nc3ccccc3c2=O)cc1` the Potency was “inactive”. In the case of `O=C(Nc1nnc(Cc2ccc(Cl)cc2)s1)c1cccnc1`, the Potency is reported as 18.4 µM (active). For `Cc1cc(OCCCC(=O)Nc2cc(S(=O)(=O)N3CCOCC3)ccc2N2CCOCC2)ccc1Cl`, the Potency was “inactive”. For `CCOc1cccc(/C=N/NC(=S)NCCN2CCOCC2)c1O`, the Potency was 1.46 µM (active). In the case of `COc1cc(NC(=O)COC(=O)c2ccc([N+](=O)[O-])s2)cc(OC)c1OC`, the Potency is reported as “inactive”. In the case of `CC(NC(=O)C(=O)NN=C1CCC(C(C)(C)C)CC1)c1ccccc1` (stereo not given), the Potency is reported as 0.731 µM (active). For `Cc1cccc(C)c1NC(=O)CSc1ccc([N+](=O)[O-])cn1`, the Potency was “inactive”. With `Cc1cccc(-n2ncc3c(=O)[nH]c(SCC(=O)Nc4cc(C)on4)nc32)c1` the Potency was “inactive”. For `O=C(CNC(=O)c1ccco1)NNC(=O)c1ccc(Br)cc1`, the Potency was “inactive”. For `CCn1c(=N)c(S(=O)(=O)c2ccc(F)cc2)cc2c(=O)n3ccccc3nc21`, the Potency was 20.6 µM (active). With `O=C(CN1C(=O)NC2(CCOc3ccccc32)C1=O)Nc1cccc([N+](=O)[O-])c1` (stereo not given) the Potency was “inactive”. In the case of `O=C(CSc1cccc[n+]1[O-])c1ccc(Cl)cc1`, the Potency is reported as “inactive”. For `O=C1CN(C(=O)COC(=O)/C=C/c2ccc(F)cc2)c2ccccc2N1`, the Potency was “inactive”. With `O=C(c1ccc(N2CCOCC2)c([N+](=O)[O-])c1)N1CCN(c2ccccc2F)CC1` the Potency was “inactive”. In the case of `O=C(NN=Cc1ccccc1O)NN=Cc1ccccc1O`, the Potency is reported as 16.4 µM (active). For `CS(=O)(=O)c1sc2nc(-c3ccccc3)cc(-c3ccccc3)c2c1N`, the Potency was 11.2 µM (active). For `O=C(CCC(=O)N1CCN(S(=O)(=O)c2ccc(Cl)cc2)CC1)NCc1cccc(C(F)(F)F)c1`, the Potency was “inactive”. In the case of `O=C(CC1NCCNC1=O)Nc1ccc(Oc2ccccc2)cc1` (stereo not given), the Potency is reported as “inactive”. In the case of `CN(C)CCNC(=O)c1[nH]nc2c1CCc1ccccc1-2`, the Potency is reported as “inactive”. With `Cc1nnnn1/C(=C\c1ccccc1)C(=O)OCC(=O)N1CC2(C)CC1CC(C)(C)C2` (stereo not given) the Potency was 18.4 µM (active). For `Nc1nnc2c(C(F)(F)F)nc3ccccc3n12`, the Potency was “inactive”. For `COc1cccc(NC(=O)COc2cccnc2[N+](=O)[O-])c1`, the Potency was “inactive”. With `CC(=O)C(CC(=O)N1CCCC1)C(=O)Nc1ccc(Cl)cc1` (stereo not given) the Potency was “inactive”. In the case of `C/C(CC(=O)NCc1ccc(Cl)cc1)=N\NC(=O)COc1ccc(C)cc1Br`, the Potency is reported as 14.6 µM (active). In the case of `C#CCOCCOCCOCCNc1nc(N2CCN(C(=O)Cn3cc(CCO)nn3)CC2)nc(N2CCN(C(=O)Cn3cc(CCCN=C(N)N)nn3)CC2)n1`, the Potency is reported as “inactive”. In the case of `COc1ccc(CCNC(=O)COc2cc(C)cc3oc(=O)c(C)c(C)c23)cc1OC`, the Potency is reported as “inactive”. For `COc1ccc2ccccc2c1/C=N/NC(=O)c1cc(C)[nH]n1`, the Potency was “inactive”. For `CCN(CC)c1ccc(NC(=O)c2ccc(Cl)nc2)cc1`, the Potency was 16.4 µM (active). For `Cc1ccc(CCNC(=O)c2ccc3nc4ccccc4c(=O)n3c2)cc1`, the Potency was “inactive”. With `COc1cc(OC)cc(-c2c(C#Cc3ccsc3)c3cc(-c4ccc(SC)cc4)ccc3n2C)c1` the Potency was “inactive”. In the case of `O=C(Nc1ccc(Sc2ccc(Br)cc2)cc1)c1ccco1`, the Potency is reported as “inactive”. In the case of `COc1ccc(OCc2cn3c(C)cc(C)nc3n2)cc1`, the Potency is reported as “inactive”. In the case of `COC(=O)C1=C(C)NC(=O)CC1c1ccccc1OC` (stereo not given), the Potency is reported as “inactive”. With `Cc1cccc(C2=N/C(=C/c3cccs3)C(=O)O2)c1` the Potency was 4.61 µM (active). In the case of `CCOC(=O)C1=C(CN2CCCCCC2)NC(=O)NC1c1cccc([N+](=O)[O-])c1` (stereo not given), the Potency is reported as “inactive”. For `CCC(=O)/C(=C(/O)c1ccccc1)c1nc2ccccc2[nH]1`, the Potency was “inactive”. For `CCOc1ccc2nc(Nc3nc4ccc(NC(C)=O)cc4s3)sc2c1`, the Potency was 18.4 µM (active). In the case of `Cc1ccsc1C(=O)OCC(=O)NCCc1ccccc1`, the Potency is reported as “inactive”. In the case of `Cc1[nH]n(-c2ccc([N+](=O)[O-])cc2)c(=O)c1C=NCCN1CCN(C(=O)c2ccccc2F)CC1`, the Potency is reported as “inactive”. For `CCN(c1ccccc1)S(=O)(=O)c1ccc(C(=O)Nc2nccs2)cc1`, the Potency was “inactive”. For `O=C(O)C1C2C=CC(O2)C1C(=O)Nc1ccccn1` (stereo not given), the Potency was “inactive”. In the case of `CCOc1ccc(CCNC(=O)COC(=O)C2CCN(S(=O)(=O)c3ccccc3)CC2)cc1OCC`, the Potency is reported as “inactive”. With `Nc1nc(-c2sc3nc4c(cc3c2N)CCCC4)nc(N2CCOCC2)n1` the Potency was 10.3 µM (active). For `Cc1cc(C)nc(Nc2n[nH]c(-c3ccccc3N)n2)n1`, the Potency was 29.1 µM (active). For `O=C1C(=O)N(c2ccccc2)C(c2ccccc2)C1c1ccccc1` (stereo not given), the Potency was “inactive”. In the case of `Cc1ccc(O)c(-c2cc(C(=O)NCc3ccccc3)[nH]n2)c1`, the Potency is reported as “inactive”. For `COc1ccc(-c2cc(-c3ccc(N)cc3)nc(N)c2C#N)cc1OC`, the Potency was 23.1 µM (active). With `Cc1ccc(C(=O)NNC(=O)c2ccc3c(c2)OCCO3)cc1` the Potency was “inactive”. With `CCOc1cc(NC(=O)c2ccccc2C(=O)O)c(OCC)cc1NC(=O)c1ccccc1F` the Potency was “inactive”. For `Cc1cccc(CC2(O)C(=O)Nc3ccccc32)n1` (stereo not given), the Potency was “inactive”.
